Experimental data published in ChEMBL document CHEMBL3988442, “University of Dundee, Small-Polar-MMV Screening Library” (2021).
For some assays here: Entries with a potency or affinity are not part of this list.

Columns and labels:
Set-up in all cases: scale not given: direction of the effect not stated beside the values
[1] = target: Protein translocase subunit SecA (Escherichia coli (strain K12)) (UniProt P10408); test: Assay to Identify E. coli SecA ATPase Inhibitors; assay type: functional; details: 30 µM
Protein translocase subunit SecA (Escherichia coli (strain K12)), sequence (P10408 whole entry): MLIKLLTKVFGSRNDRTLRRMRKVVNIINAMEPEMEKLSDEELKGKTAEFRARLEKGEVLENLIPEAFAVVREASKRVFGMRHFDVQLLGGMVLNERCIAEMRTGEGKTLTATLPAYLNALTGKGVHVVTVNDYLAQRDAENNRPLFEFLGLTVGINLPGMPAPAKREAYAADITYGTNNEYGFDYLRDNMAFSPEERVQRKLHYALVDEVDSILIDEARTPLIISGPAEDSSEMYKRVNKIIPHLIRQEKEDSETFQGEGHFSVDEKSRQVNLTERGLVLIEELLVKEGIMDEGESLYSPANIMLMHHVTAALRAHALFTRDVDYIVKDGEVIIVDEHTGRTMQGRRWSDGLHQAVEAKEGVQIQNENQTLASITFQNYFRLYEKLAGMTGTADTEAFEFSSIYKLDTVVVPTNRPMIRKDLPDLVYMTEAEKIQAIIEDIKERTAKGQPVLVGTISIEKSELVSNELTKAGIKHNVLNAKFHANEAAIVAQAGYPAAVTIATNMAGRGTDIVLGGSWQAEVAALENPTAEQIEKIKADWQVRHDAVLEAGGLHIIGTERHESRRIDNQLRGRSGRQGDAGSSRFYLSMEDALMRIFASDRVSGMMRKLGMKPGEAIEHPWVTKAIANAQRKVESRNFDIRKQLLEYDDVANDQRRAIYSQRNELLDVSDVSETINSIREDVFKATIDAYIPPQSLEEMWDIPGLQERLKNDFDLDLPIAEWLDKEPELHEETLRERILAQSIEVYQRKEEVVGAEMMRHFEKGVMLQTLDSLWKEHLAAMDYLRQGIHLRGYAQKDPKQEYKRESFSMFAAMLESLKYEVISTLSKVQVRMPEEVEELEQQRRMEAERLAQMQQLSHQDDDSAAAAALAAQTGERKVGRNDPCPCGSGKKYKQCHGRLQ

[2] = target: T1, Ubiquitin-activating enzyme e1, putative (Leishmania donovani (strain BPK282A1)) (UniProt E9BSI1); test: Leishmania donovani Ubiquitin Activating Enzyme (LdE1); assay type: functional; details: 30 µM
T1 sequence (whole entry): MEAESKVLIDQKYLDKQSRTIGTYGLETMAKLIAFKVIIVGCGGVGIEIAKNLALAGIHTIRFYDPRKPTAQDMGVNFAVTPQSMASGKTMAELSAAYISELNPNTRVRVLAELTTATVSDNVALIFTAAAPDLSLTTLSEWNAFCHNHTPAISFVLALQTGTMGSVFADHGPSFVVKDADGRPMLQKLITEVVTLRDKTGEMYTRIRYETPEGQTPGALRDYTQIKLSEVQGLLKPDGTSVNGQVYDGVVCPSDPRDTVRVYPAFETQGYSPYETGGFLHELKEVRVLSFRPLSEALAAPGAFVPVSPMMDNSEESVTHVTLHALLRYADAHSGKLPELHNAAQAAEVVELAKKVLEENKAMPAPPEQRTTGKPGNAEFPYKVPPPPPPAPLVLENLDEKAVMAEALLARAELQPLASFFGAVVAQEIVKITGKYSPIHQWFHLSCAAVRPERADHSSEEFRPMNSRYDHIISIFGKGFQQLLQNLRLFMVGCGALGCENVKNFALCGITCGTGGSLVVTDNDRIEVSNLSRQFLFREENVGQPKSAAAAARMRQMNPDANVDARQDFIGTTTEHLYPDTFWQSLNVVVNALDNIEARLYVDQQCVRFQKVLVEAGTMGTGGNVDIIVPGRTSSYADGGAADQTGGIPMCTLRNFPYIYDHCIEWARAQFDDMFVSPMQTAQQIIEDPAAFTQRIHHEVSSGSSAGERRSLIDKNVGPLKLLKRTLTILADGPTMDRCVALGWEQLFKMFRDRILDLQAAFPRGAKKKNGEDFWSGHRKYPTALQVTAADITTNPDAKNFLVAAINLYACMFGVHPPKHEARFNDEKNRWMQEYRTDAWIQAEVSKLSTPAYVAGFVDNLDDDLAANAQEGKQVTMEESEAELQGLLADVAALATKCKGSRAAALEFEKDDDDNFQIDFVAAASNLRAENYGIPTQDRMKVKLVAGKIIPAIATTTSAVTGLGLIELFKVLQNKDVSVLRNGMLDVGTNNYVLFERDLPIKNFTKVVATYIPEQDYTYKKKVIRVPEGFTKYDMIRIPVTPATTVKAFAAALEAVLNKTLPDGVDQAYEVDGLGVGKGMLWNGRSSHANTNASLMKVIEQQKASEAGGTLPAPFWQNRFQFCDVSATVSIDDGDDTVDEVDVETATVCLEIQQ

[3] = target: AMP-activated protein kinase, AMPK (Homo sapiens) (UniProt P54646+O43741+P54619+Q9UGJ0+Q9Y478+Q13131+Q9UGI9); test: AMP-dependent Kinase enzyme assay. An in vitro enzyme assay that detects ADP turnover that is directly proportional to AMPK activity. This uses naive AMPK that is activated during the assay with MK-8722; assay type: functional; details: 30 µM
[4] = target: Sialic acid-binding Ig-like lectin 9 (Homo sapiens) (UniProt Q9Y336); test: Hs-Siglec9 ALPHAscreen SOP 20170721; details: 10 µM
Sialic acid-binding Ig-like lectin 9 (Homo sapiens), sequence (Q9Y336 whole entry): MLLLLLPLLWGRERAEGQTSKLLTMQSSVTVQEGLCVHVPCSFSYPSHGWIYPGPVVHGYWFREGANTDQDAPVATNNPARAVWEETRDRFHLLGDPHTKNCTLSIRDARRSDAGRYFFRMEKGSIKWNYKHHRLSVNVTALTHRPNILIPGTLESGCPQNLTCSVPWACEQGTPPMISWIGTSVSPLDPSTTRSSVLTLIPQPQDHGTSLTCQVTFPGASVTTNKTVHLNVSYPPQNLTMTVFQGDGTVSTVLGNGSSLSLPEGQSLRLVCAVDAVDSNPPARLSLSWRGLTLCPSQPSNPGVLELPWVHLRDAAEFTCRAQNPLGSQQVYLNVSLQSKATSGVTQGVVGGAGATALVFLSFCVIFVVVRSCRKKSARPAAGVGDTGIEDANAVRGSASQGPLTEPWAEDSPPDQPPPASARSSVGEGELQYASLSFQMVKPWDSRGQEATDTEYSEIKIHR

Trypanosoma cruzi = test: Trypanosoma cruzi phosphomannomutase and mannose-1-phosphate guanylyltransferase assay; assay type: functional; details: 10 µM
[5] = target: T2, Arginase-2, mitochondrial (Homo sapiens) (UniProt P78540); test: in vitro enzyme assay to detect the production of urea directly proportional to the activity of Arginase II; assay type: functional; details: 33.3 µM; note: in the data most compounds retested in dose-response had high values
T2 sequence (whole entry): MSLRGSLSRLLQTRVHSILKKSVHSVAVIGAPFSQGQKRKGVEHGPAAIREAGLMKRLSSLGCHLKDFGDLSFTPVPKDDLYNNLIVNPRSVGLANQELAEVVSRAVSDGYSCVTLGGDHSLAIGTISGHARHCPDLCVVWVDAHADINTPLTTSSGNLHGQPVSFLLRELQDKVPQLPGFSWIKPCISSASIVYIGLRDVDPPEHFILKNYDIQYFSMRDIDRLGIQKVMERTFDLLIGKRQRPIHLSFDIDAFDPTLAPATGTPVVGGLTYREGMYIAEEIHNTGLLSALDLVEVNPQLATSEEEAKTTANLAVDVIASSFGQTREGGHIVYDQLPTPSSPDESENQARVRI

[6] = target: T3, Proteasome subunit beta (Trypanosoma cruzi) (UniProt O96673); test: Trypanosoma cruzi proteasome chymotrypsin-like activity (TcProtChymo) assay.; note: in the data most compounds retested in dose-response had high values; assay type: functional; details: 9.37 µM
T3 sequence (whole entry): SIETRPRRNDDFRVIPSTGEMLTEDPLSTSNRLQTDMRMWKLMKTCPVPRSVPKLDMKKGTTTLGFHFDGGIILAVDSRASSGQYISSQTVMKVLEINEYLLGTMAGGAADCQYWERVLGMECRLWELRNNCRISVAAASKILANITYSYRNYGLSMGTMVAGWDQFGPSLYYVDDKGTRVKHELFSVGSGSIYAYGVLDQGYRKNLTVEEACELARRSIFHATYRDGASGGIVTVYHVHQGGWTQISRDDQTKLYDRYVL

Homo sapiens = organism: Homo sapiens; test: To identify inhibition of the IFN signalling (Jak-Stat) pathway via expression of an eGFP reporter gene under the control of an IFN-stimulated response element (ISRE) containing MxA promoter.; assay type: functional; details: 30 µM
[7] = target: T4, Tyrosyl-tRNA synthetase, putative (Trypanosoma cruzi (strain CL Brener)) (UniProt Q4DSP6); test: Trypanosoma cruzi tyrosyl tRNA synthetase (TcYRS) _High Tyrosine SOP; assay type: functional; details: 30 µM; note: in the data most compounds retested in dose-response had high values
T4 sequence (whole entry): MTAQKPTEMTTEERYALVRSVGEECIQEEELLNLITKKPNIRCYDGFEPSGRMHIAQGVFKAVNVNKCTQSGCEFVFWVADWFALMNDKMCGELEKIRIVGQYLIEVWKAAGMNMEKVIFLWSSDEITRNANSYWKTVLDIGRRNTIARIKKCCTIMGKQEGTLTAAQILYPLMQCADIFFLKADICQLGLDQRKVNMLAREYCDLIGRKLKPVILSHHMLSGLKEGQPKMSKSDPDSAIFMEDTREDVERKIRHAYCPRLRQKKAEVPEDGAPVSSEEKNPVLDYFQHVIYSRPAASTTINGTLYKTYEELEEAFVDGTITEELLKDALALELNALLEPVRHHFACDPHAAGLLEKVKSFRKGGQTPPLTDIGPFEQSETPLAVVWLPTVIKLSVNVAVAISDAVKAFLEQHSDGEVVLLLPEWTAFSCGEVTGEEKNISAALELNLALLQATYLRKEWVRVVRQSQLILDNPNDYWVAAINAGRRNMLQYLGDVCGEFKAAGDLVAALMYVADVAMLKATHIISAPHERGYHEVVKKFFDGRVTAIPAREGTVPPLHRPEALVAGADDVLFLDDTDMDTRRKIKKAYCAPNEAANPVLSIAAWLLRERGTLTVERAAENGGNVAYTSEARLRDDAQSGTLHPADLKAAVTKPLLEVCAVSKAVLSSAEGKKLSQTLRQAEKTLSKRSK

[8] = target: T4, Tyrosyl-tRNA synthetase, putative (Trypanosoma cruzi (strain CL Brener)); test: Trypanosoma cruzi tyrosyl tRNA synthetase (TcYRS) SOP; assay type: functional; details: 30 µM
[9] = target: Chromo domain-containing protein 1 (Saccharomyces cerevisiae (strain ATCC 204508 / S288c) (Baker's yeast)) (UniProt P32657); test: ScCHD-1 Enzyme Inhibition Assay; assay type: functional; details: 30 µM; note: in the data most compounds retested in dose-response had high values
Chromo domain-containing protein 1 (Saccharomyces cerevisiae (strain ATCC 204508 / S288c) (Baker's yeast)), sequence (P32657 whole entry, the tested form may be a part): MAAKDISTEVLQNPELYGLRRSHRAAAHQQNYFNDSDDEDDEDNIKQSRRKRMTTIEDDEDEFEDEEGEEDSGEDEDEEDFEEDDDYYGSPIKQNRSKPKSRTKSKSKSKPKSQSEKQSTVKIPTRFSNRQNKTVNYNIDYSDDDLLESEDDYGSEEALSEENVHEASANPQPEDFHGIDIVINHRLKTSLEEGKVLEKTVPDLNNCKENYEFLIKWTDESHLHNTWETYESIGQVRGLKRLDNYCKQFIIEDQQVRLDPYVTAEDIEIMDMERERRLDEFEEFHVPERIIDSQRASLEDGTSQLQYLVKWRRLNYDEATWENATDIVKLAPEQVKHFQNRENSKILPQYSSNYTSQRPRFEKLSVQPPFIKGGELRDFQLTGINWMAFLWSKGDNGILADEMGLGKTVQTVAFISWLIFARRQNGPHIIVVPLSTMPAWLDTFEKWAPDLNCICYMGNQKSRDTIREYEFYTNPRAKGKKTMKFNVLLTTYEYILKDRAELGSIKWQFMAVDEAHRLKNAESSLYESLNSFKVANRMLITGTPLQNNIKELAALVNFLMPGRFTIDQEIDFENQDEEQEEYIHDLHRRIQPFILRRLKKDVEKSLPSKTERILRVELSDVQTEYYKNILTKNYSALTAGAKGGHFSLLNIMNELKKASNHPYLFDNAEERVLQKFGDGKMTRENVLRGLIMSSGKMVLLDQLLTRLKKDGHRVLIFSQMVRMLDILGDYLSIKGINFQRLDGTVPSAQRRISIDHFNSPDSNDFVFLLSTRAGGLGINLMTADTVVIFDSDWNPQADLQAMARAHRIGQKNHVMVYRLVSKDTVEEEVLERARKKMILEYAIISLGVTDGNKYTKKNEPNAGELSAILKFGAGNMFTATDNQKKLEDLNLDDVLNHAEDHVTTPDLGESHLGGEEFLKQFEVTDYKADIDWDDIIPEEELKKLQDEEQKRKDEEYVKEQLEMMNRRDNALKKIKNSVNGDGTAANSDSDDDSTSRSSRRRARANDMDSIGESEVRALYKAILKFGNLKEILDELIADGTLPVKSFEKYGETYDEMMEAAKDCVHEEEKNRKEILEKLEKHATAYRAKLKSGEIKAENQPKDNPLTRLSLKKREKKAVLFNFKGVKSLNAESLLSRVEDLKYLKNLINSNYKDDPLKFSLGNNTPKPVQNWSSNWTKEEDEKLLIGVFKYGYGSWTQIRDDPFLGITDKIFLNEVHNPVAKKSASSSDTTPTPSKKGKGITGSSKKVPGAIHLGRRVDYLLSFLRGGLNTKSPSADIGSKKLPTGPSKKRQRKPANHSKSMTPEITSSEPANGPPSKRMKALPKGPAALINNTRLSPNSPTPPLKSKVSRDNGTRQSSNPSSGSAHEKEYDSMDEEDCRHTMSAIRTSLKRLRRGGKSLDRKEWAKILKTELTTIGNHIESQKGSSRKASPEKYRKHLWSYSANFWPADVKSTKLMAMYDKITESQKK

SMILES	Percent Effect [1] [%]	Percent Effect [2] [%]	Percent Effect [3] [%]	Percent Effect [4] [%]	Percent Effect (Trypanosoma cruzi) [%]	Percent Effect [5] [%]	Percent Effect [6] [%]	Percent Effect (Homo sapiens) [%]	Percent Effect [7] [%]	Percent Effect [8] [%]	Percent Effect [9] [%]
Cc1noc(C)c1CCC(=O)N1CCN(CCn2cccn2)CC1	-5.39	21.9	-6.91	19.6	7.64	8.18	8.52	3.96	3.23	17.5	-5.67
NC(=O)C1CCN(c2nc3nccc(-c4ccccn4)c3c(=O)[nH]2)CC1	-4.8	18.4	0.528	-4.82	0.0974	-2.37	22	2.93	8.51	23.4	7.17
CC1CCN(CCNC(=O)C2CCN(S(N)(=O)=O)CC2)CC1	-1.93	9.72	-5.79	-4.04	-3.4	1.77	10	3.48	2.1	5.13	-2.96
CCC1CN(c2nnc(C)c(C)c2C#N)CCO1 (configuration not stated)	-3.31	2.63	-17.9	-4.88	6.96	1.15	20.7	9.86	0.49	21.9	-13.8
Cc1ncsc1C(=O)N1CCCN(Cc2cscn2)CC1	-2.64	5.2	1.53	0.904	3.82	-1.9	-3.8	-3.73	6.67	9.41	-14.3
COc1ccc(CN2CCCC(Nc3cccc(F)c3)C2)cc1O (configuration not stated)	-3.14	0	-3.77	-2	-0.293	-0.744	-5.06	53.9	2.15	6.17	1.38
c1cnc(NCc2noc3c2CN(CCN2CCCC2)CC3)nc1	-1.82	8	-2.08	10.5	3.48	-47.5	18.1	-3.46	6.25	22.5	-8.39
Cc1cc2n(n1)CC(CNCc1cnn(-c3ccccc3)c1)CN2 (configuration not stated)	2.28	5.26	-10.4	1.3	2.26	4.21	13.9	15.7	12.2	12.2	-7.16
Cc1nc(CCCNC(=O)C2CC(=O)N(C3CC3)C2)sc1C (configuration not stated)	6.83	16.4	-10.9	5.44	1.59	-10.8	16.9	25.5	8.33	28.4	2.71
O=C(COc1cccc(Br)c1)N1CCOCC1c1ncon1 (configuration not stated)	-1.32	-2.7	-2.58	-3.06	6.13	1.6	1.44	-26.1	1.48	-1.24	-4.52
Cc1cc(CN2CCN(C(=O)NC(C)Cn3ccnc3)CC2)no1 (configuration not stated)	-1.68	5.26	3.31	7.81	3.38	1.53	-4.18	9.94	3.43	7.32	-4.96
CCNc1cc2c(nn1)CCN(C(=O)c1ccc3cc[nH]c3c1)C2	-5.7	5.26	1.7	1.43	6.96	-2.3	1.34	-2.63	8.33	19.5	-7.29
CCCc1n[nH]c(C2CN(C(=O)c3cc(F)ccc3OC)CCO2)n1 (configuration not stated)	-5.9	7.89	-0.379	3.53	2.33	-2.52	3.3	-17.2	6.4	11.1	-4.7
c1ccc(-c2nnn3c2COC(CNCC2CCOCC2)C3)cc1 (configuration not stated)	-4.05	8	10.9	4.62	-0.984	-1.63	0.0881	12.3	7.45	19.2	-2.25
CN(C)c1ncnc2c1CCN(CC1CCOC1)CC2 (configuration not stated)	-2.84	8.11	4.65	-0.235	-3.42	-2.87	18.6	-8.93	3.24	15.4	0.421
CCCNC(=O)CSc1nnc2[nH]c(=O)cc(CC)n12	-1.19	19.2	-3.66	6.46	1.37	-1.36	15.4	10.2	7.53	17.5	-7.28
CCOCC(O)CN1CCN(C(=O)c2cnc3n[nH]c(C)c3c2)CC1 (configuration not stated)	-4.29	10.5	1.79	1.55	5.7	1.44	8.54	10.1	7.39	16.1	-0.703
Cc1nnc(C2Cc3ccccc3CN2Cc2ncc(C(C)(C)C)o2)o1 (configuration not stated)	-1.87	15.6	3.3	-12.9	-3.82	-1.05	20.8	27.9	8.57	11.8	-17.8
CCCNC(=O)C(C)n1cc(Br)cn1 (configuration not stated)	-2.1	7.79	-0.549	2.6	-1.87	-194	5.49	-4.17	4.3	18.5	0.506
Cc1ccc(CN2CC(C(=O)Nc3ccccc3)C3(CCOCC3)C2)s1 (configuration not stated)	-2.15	8	-1.41	0.774	-0.579	-44.3	11.4	-5.53	3.12	25	-6.22
O=C(CCc1nccs1)N1CCC(N2CCNC2=O)CC1	-3.04	13.7	-3.05	-5.29	-3.33	1.82	12.6	12.7	5.38	12.5	-3.97
COC[C@]12COC[C@H]1CN(Cc1cc(OC)cc(OC)c1)C2	-2.64	2.7	-1.96	2.27	4.59	6.05	11.2	-4.13	1.08	7.69	2.95
